Laboratory results: PubChem BioAssay AID950 (NMMLSC, 2007)
The campaign covered roughly 190,000 compounds. About 120 (0.063%) were called active. This is one part of a sample in which actives are shown more often than they occur. Values without a mark were called inactive. No stated cut-off is given here; in the data, active means inhibition above about 40%; inconclusive means no clear call, values can overlap the other calls; inactive means below that.

The compounds below were run against Apoptosis regulator Bcl-2 (Homo sapiens) (UniProt P10415) (assay: Bcl-2 and Bim peptide interaction disruptors – biochemical, multiplexed, human Bcl-2 family, primary screen (AID 950;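 further: 0% = no compound wells with probe peptide and 100% = reference peptide inhibitor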)). Conditions: Bead-based flow cytometry, Bim peptide-Bcl-2 binding; at 10 µM; stronger effect = higher value.
Apoptosis regulator Bcl-2 (Homo sapiens), sequence (P10415 whole entry, looked up): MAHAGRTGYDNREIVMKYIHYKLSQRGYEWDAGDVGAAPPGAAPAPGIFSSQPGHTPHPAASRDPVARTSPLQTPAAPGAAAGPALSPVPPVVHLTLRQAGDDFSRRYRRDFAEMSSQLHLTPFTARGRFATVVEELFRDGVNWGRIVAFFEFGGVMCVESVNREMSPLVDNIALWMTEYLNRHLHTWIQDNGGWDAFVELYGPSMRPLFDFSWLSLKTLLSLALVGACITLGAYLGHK

| SMILES | inhibition |
| --- | --- |
| COc1cc(COCC(O)CN2CCN(Cc3ccc4c(c3)OCO4)CC2)cc(OC)c1OC (configuration not stated) | -1% |
| O=C(NNS(=O)(=O)c1ccc(F)cc1)c1cnccn1 | 0% |
| COc1cccc(CNC(=O)CCC2CCCN(C(=O)c3cc(C)[nH]n3)C2)c1 (configuration not stated) | -4% |
| CC(=O)Nc1ccc(OC(=O)COc2ccc(Br)cc2)cc1 | 0% |
| CC1(C)CC(=O)C(C2c3ccccc3S(=O)(=O)c3ccccc32)C(=O)C1 | 0% |
| CCOc1ccc(NC(=O)COc2ccc(C(=O)NC3CCCc4ccccc43)cc2OC)cc1 (configuration not stated) | -6% |
| O=C(N/N=C1\CCSC1)c1cc(Cl)ccc1O | 3% |
| CCOc1cc(/C=C2/C(=N)N3OC(C)=CC3=NC2=O)ccc1OC | 2% |
| Cc1cccc(-c2nc3ccccc3c(=O)n2NC(=O)Cc2ccc(Cl)cc2)c1 | -11% |
| O=C(C1CCCO1)N(c1ccc(F)cc1)C1C=CS(=O)(=O)C1 (configuration not stated) | -2% |
| O=c1cnnc(Nc2ccccc2)[nH]1 | -1% |
| Cc1cccc(NC(=O)CN2C(=O)c3ccccc3C2=O)c1C | 0% |
| CCO[C@@H]1OC(C(=O)NCc2nc3ccccc3[nH]2)=C[C@H](C2CCCCC2)[C@H]1CCCO | -2% |
| CSCc1cc(N2CCOCC2)nc(SCc2ccc(Cl)cc2Cl)n1 | -12% |
| O=C(NCc1ccncc1)C(=O)NCc1ccco1 | -1% |
| CCOc1ccc2c(=O)c(-c3ccc4c(c3)OCCCO4)c(C)oc2c1 | -3% |
| Nc1nnc(SCn2nnc3ccccc3c2=O)s1 | -5% |
| COC(=O)c1cc(C)sc1NC(=O)CC1Nc2ccccc2NC1=O (configuration not stated) | 0% |
| CCc1ccc(C2N3CC4([N+](=O)[O-])CN2CC([N+](=O)[O-])(C3)C4(C)C)cc1 (configuration not stated) | -9% |
| O=C(CC(=O)N/N=C\c1cccc(Cl)c1Cl)NCc1ccccc1 | -2% |
| CCOC(=O)CCNC(=O)N1CCCC(C(=O)c2ccccc2SC)C1 (configuration not stated) | 2% |
| CC(=O)c1ccc(NC(=O)C(C)N(C)CC(=O)Nc2ccccc2Cl)cc1 (configuration not stated) | 1% |
| C=C1C2C[C@H](O)C(C)(C)[C@@]2(O)[C@H](O)C[C@]23C[C@@](C)(O)[C@H](CC[C@H]12)[C@H]3O (some centres not stated) | 0% |
| Cn1cc(Cl)c(C(=O)NNC(=S)Nc2cccc(Cl)c2)n1 | 0% |
| Cc1cccc(-n2c(SCC(N)=O)nc3c(c2=O)C2(CCCCC2)Cc2ccccc2-3)c1 | 1% |

| SMILES | inhibition |
| --- | --- |
| CCOC(=O)C1CCN(C(=O)C2(NC(=O)Nc3cccc(F)c3)CCCCC2)CC1 | -2% |
| COc1ccc(Br)cc1CN(C)CC(=O)Nc1cc([N+](=O)[O-])ccc1OC | -9% |
| O=C(O)Cc1ccc(NCc2ccccc2Cl)cc1 | -3% |
| CCCCCNC(=O)c1cccnc1SCC(=O)Nc1ccccc1OC | -2% |
| CNC(=O)c1[nH]cnc1C(=O)N[C@@H](CC(C)C)C(=O)OCc1ccccc1 | -3% |
| CCOC(=O)C1CCN(c2ncnc3c2c(-c2ccccc2)cn3-c2ccc(C)cc2)CC1 | -5% |
| CSCc1cc(N(C)C)nc(SCc2ccc(Cl)cc2Cl)n1 | 76% (active) |
| Fc1cccc(Cc2noc(CN3CCN(c4cnccn4)CC3)n2)c1 | 0% |
| CC(C)CNC(=S)NC(=O)c1ccc(Cl)cc1 | 0% |
| CC1CCN(C(=S)c2cccc(O)c2)CC1 | -5% |
| COc1ccc(/C=C/C(=O)OCC(=O)NCc2cccs2)cc1OC | 0% |
| CN(C)CCOCCOc1ccc(Cl)c2ccccc12 | -7% |
| CCOc1ccccc1/C=N/NC(=O)CNC(=O)COc1ccccc1 | 79% (active) |
| Cc1ccc(NC(=O)Nc2cccc(C(F)(F)F)c2)nc1 | 0% |
| COc1ccc(CN2CN(C3CCCC3)CSC2=S)cc1 | -4% |
| COCCN(C(=S)Nc1ccccc1OC)C1CCN(C(C)C)CC1 | -1% |
| CC(C)=CCN1CCN(Cc2ccc(Oc3ncccn3)cc2)CC1CCO (configuration not stated) | 1% |
| CCCc1cc(=O)[nH]c(SCc2cc(=O)oc3c(C)c(C)ccc23)n1 | -3% |
| COc1cccc(NC(=O)COC(=O)CCOc2ccccc2OC)c1 | -2% |
| COc1cc([N+](=O)[O-])ccc1NC(=S)N1CCN(c2ccccn2)CC1 | 0% |
| CCc1ccc(NC(=O)Cn2nc(C)c([N+](=O)[O-])c2C)cc1 | -2% |
| N#CCC(=O)N/N=C/c1ccc(SCC(=O)Nc2ccccc2)o1 | -1% |
| CCCCC(=O)NCc1ccc(F)cc1 | 0% |
| COc1ccc(N2CCN(C(=S)Nc3ccc(S(N)(=O)=O)cc3)CC2)cc1 | -3% |
| Cc1ccc(C(NC(=O)N2CCCC2)C(Cl)(Cl)Cl)cc1F (configuration not stated) | -1% |

| SMILES | inhibition |
| --- | --- |
| COCCn1c(C)cc(C(=O)COC(=O)/C=C/c2cccc(OC)c2)c1C | -5% |
| CCOC(=O)N1CCN(Cc2nc(Cc3cccc(C(F)(F)F)c3)no2)CC1 | -6% |
| CCOn1c(=O)c(=O)n(O)c2ccccc21 | -1% |
| CC(=O)c1cc(C#N)c(N2CC(C)OC(C)C2)nc1C (configuration not stated) | -4% |
| O=[N+]([O-])/C(N=Nc1ccccc1)=N\Nc1ccccc1 | -1% |
| O=C(CSc1ccc(-c2ccc(F)cc2)nn1)Nc1ccc2c(c1)OCCO2 | -6% |
| COC(=O)c1c(NC(=O)CN2CCN(S(=O)(=O)c3ccccc3[N+](=O)[O-])CC2)sc2c1CCC(C)C2 (configuration not stated) | 2% |
| COC(=O)c1c(NC(=O)CCCC(=O)O)sc2c1CCCCC2 | -3% |
| COC(=O)C1=C(C)N(C)C(=S)NC1c1cc(OC)ccc1OC (configuration not stated) | -5% |
| CCOCCCn1c(NN)nc2ccccc2c1=O | -5% |
| CC1(C)C(c2cccs2)=[N+]([O-])C2(CCCCC2=O)N1O (configuration not stated) | -5% |
| Cc1cc(NC(=O)CSCc2ccccc2C)no1 | -1% |
| Fc1cccc(CSc2nnc3ccc(-c4ccncc4)nn23)c1 | 3% |
| COc1ccc2cc(-c3[nH]ncc3CNCCn3nc(C)cc3C)ccc2c1 | -2% |
| CCC(NC(=O)c1ccccc1NC(=O)c1ccccc1)C(=O)NNC(=O)CSc1nc2ccccc2o1 (configuration not stated) | -6% |
| CCCN(CCC)c1ccc(C(O)c2nnc(-c3ccccc3)o2)cc1 (configuration not stated) | -5% |
| O=S(=O)(c1ccccc1)c1nc(-c2ccccc2F)oc1NCc1cccnc1 | 2% |
| CCC(=O)Nc1ccc(Nc2nc(Cl)nc(Nc3ccc(NC(=O)CC)cc3)n2)cc1 | 0% |
| Oc1ccc(/C=N/N(Cc2ccccc2)c2ccccc2)cc1 | -9% |
| CCc1nnc(NC(=O)CSc2nnnn2-c2cccc(C(C)=O)c2)s1 | -2% |
| COc1cc(NC(=O)c2ccccc2NS(=O)(=O)c2ccc(Cl)s2)cc(OC)c1 | 12% |
| COc1ccc(N(CC(=O)Nc2ccc(C)cc2C)S(=O)(=O)c2ccccc2[N+](=O)[O-])c(OC)c1 | -1% |
| CCC1CCCCN1S(=O)(=O)Cc1ccccc1Cl (configuration not stated) | 1% |
| Cc1cc(Cl)c(S(=O)(=O)Nc2ccc3c(c2)OCCO3)cc1OCC(N)=O | -1% |
| CN1C(=O)/C(=C\c2cc(Br)cs2)c2ccccc21 | -2% |

| SMILES | inhibition |
| --- | --- |
| Cc1ccc(S(=O)(=O)NC2(C(F)(F)F)NC(=O)N(CCc3ccccc3)C2=O)cc1 (configuration not stated) | -1% |
| CCCNS(=O)(=O)c1ccc(CCC(=O)N2CCCC2)cc1 | -5% |
| O=C(CN1CCN(c2ccc(O)cc2)CC1)Nc1cc(S(=O)(=O)N2CCOCC2)ccc1Cl | 0% |
| COc1ccc(-c2csc(NC(=O)c3ccc(N4C(=O)CCC4=O)cc3)n2)cc1OC | -4% |
| O=C(N/N=C/c1ccccn1)c1ccc(S(=O)(=O)N2CCCCCC2)cc1 | 0% |
| Cc1ccc(C(=O)N2CC(=O)Nc3ccccc32)o1 | -6% |
| COc1ccc(C[C@H]2CN3C(=NC[C@H]3C)N2CCNC(=O)CCC2CCCCC2)cc1 | 0% |
| Cc1cc(C)cc(C(=O)N2CCN=C2SCc2ccc([N+](=O)[O-])cc2)c1 | -3% |
| CCOC(=O)COc1ccc([N+](=O)[O-])cc1 | -1% |
| C/C(CC(=O)Nc1ccc(C)cc1C)=N\NC(=O)C(C)C | 0% |
| CCOc1ccc(NC(=O)CC2C(=O)N(c3ccccc3)C(=O)N2CCOC)cc1 (configuration not stated) | 1% |
| COc1ccc(C(=O)C[n+]2ccc(N)c(C)c2C)cc1 | -1% |
| Cc1cccc(NC(=S)NCc2ccc3[nH]c4c(c3c2)CCCC4)c1 | 2% |
| COc1cc2nc(CN(C)Cc3ccc(F)cc3)[nH]c(=O)c2cc1OC | 14% |
| O=C(Cc1ccc([N+](=O)[O-])cc1)N/N=C/c1ccco1 | -4% |
| CCCC1(C(=O)OC)NC(c2ccco2)C2C(=O)N(C)C(=O)C21 (configuration not stated) | -2% |
| COc1cccc(NC(=O)NCc2ccc(F)cc2)c1 | 0% |
| COC(=O)c1ccc(-n2cnc3ccccc32)nc1 | -4% |
| Cc1nc2sc3c(c2c(=O)n1NC(=O)CCl)CCCC3 | -3% |
| O=C(O)CS/C(=C\c1ccc(F)cc1)c1nc2ccccc2s1 | 7% |
| Cc1cccc(/C(N)=N/OC(=O)c2ccccc2Cl)c1 | -7% |
| O=C(Nc1ccccc1C(=O)N1CCCCCC1)c1ccccc1Cl | -4% |
